Results published in PubChem BioAssay.
Active and inactive are the calls of the source.

Legend:
[1] = binders of probe aFSTL3 on microarray, primary screen, stem cell growth factor project, biochemical, small-molecule microarray, fluorescence 635/667 (AID 1064); details: higher = more signal;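 note: measures binding of the biotinylated anti-FSTL3 antibody to printed compounds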
[2] = binders from COS7 lysate, DM2A8 probe, primary screen, torsin A project, cell lysate, small-molecule microarray, fluorescence 635/667 (AID 1065); details: higher = more signal, COS7 lysate expressing mutant human TOR1A
[3] = binders of probe aFGF2 on microarray, primary screen, stem cell growth factor project, biochemical, small-molecule microarray, fluorescence 635/667 (AID 1067); details: higher = more signal;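 note: measures binding of biotinylated aFGF2 protein to printed compounds on slides; z-score merges feature fluorescence and signal-to-noise across triplicate slides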
[4] = binders of probe aFGF10 on microarray, primary screen, stem cell growth factor project, biochemical, small-molecule microarray, fluorescence 635/667 (AID 1071); details: higher = more signal;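 note: score merges 667 nm spot intensity and signal to noise from triplicate slides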
[5] = molecular target: Neurogenic locus notch homolog protein 2 (Homo sapiens) (UniProt Q04721); test: Notch2 binders on small-molecule microarrays, primary screen, biochemical, small-molecule microarray, 635 nm fluorescence, stem cell growth factors (AID 1073); details: Notch2 binding, higher = more signal
[6] = molecular target: Pro-neuregulin-1, membrane-bound isoform (Homo sapiens) (UniProt Q02297); test: NRG1 binders on small-molecule microarrays, primary screen, psychiatric disease protein project, biochemical, small-molecule microarray, fluorescence 635/667 (AID 1075); details: NRG1 binding, 635 nm fluorescence, higher = more signal;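 note: score combines 667 nm spot fluorescence with signal to noise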
Pro-neuregulin-1, membrane-bound isoform (Homo sapiens), sequence (Q02297 whole entry, looked up, the tested form may be a part, canonical isoform): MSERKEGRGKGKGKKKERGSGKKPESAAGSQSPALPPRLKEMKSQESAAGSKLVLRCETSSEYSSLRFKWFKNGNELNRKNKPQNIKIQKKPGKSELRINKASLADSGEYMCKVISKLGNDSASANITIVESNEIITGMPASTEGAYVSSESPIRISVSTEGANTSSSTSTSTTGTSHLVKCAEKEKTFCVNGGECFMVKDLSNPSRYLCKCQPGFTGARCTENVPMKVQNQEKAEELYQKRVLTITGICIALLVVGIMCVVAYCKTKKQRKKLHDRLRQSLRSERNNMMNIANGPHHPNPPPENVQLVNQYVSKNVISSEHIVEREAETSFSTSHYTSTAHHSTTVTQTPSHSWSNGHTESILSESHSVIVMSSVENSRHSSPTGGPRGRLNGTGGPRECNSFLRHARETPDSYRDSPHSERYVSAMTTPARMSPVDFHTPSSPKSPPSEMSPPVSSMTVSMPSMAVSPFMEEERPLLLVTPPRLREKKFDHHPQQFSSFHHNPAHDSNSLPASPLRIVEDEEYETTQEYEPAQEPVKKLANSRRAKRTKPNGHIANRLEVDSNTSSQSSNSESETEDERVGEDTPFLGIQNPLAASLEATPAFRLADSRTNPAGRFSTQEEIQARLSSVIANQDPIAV

[7] = tested on: Neuregulin-1 EGF-like domain; test: binders of neuregulin-1 EGF-like domain, primary screen, biochemical, small-molecule microarray, 635 nm fluorescence (AID 1081); details: small-molecule microarray binding, higher = more signal;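 note: binding of the protein to compounds printed on small-molecule microarray slides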
[8] = FRG1 promoter luciferase signal modulators, primary screen, FRG1 inhibition for FSHD, cell-based, C2C12 myotubes, firefly/Renilla luciferase, luminescence (AID 1084); details: higher = more signal, called active from +8 up or from −8 down
[9] = binders of probe aFST on microarray, primary screen, stem cell growth factor project, biochemical, small-molecule microarray, fluorescence 635/667 (AID 1086); details: higher = more signal;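 note: score merges 667 nm fluorescence with signal-to-noise of each printed compound spot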
[10] = binders of probe aHhip on microarray, primary screen, stem cell growth factor project, biochemical, small-molecule microarray, fluorescence 635/667 (AID 1087); details: higher = more signal;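 note: score merges spot fluorescence at 667nm with spot signal to noise ratio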
[11] = tested on: PRMT1 (protein arginine N-methyltransferase 1); test: PRMT1 binders on small-molecule microarrays, primary screen, biochemical, small-molecule microarray, 635 nm fluorescence (AID 1088); details: small-molecule microarray binding, higher = more signal;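 note: binding of Prmt1 protein to compounds spotted on small-molecule microarray slides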
[12] = yeast growth modulation, basal conditions, primary screen, YJM789 clinical isolate, OD600, 24 h (AID 1089);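 note: growth of clinical yeast isolate S. cerevisiae YJM 789 seeded 1000 cells per well; test concentration not given here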; details: S. cerevisiae YJM789 growth, higher = more signal, called active from +8 up or from −8 down
[13] = fission yeast growth modulation, primary screen, strain 972, OD600, 24 h, no modulator (AID 1090);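 note: basal condition with compound alone and no growth modifier present; test concentration not given here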; details: S. pombe 972 growth, higher = more signal, called active from +8 up or from −8 down
[14] = S. cerevisiae growth modulation with rapamycin, primary screen, strain BY4716, OD600, 96 h (AID 1091); details: higher = more signal, called active from +8 up or from −8 down; note: test concentration not given here
[15] = molecular target: Torsin-1A-interacting protein 2 (Homo sapiens) (UniProt Q8NFQ8); test: LULL1 binders on small-molecule microarray, primary screen, cell lysate, human LULL1 lysate, 635/667 nm fluorescence (AID 1092); details: hLULL1 lysate binding, 635 nm fluorescence, higher = more signal;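 note: probe is lysate of COS7 cells overexpressing human LULL1; score merges per-feature 667 nm fluorescence with signal-to-noise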
Torsin-1A-interacting protein 2 (Homo sapiens), sequence (Q8NFQ8 whole entry, looked up): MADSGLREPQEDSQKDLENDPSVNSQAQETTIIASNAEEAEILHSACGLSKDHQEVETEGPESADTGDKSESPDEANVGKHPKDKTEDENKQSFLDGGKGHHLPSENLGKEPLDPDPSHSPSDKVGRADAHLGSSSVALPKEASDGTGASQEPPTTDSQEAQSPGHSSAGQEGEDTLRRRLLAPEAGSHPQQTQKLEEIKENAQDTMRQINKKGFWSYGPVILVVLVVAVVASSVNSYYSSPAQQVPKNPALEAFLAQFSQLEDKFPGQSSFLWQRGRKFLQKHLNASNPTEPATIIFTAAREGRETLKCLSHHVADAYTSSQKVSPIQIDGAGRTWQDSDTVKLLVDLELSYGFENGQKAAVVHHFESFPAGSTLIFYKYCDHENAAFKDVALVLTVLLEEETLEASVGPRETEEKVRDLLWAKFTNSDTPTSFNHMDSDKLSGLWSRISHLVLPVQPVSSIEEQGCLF

[16] = E. coli growth modulation, two-sided OD650, primary screen, E. coli filamentation project, strain DRC41, 24 h (AID 1093); details: OD650, 24 h, higher = more signal, called active from +8 up or from −8 down;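 note: MC1000 strain lacking acrAB efflux and sulA so SOS filamentation is blocked; test concentration not given here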
[17] = small-molecule microarray binders of probe aLefty2, primary screen, biochemical, biotinylated probe, 635/667 nm fluorescence (AID 1094); details: higher = more signal;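 note: score merges spot fluorescence near 667 nm with spot signal-to-noise ratio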
[18] = tested on: Noggin (protein binding on small-molecule microarray); test: Noggin binders on small-molecule microarray, primary screen, biochemical, 635/667 nm fluorescence (AID 1095); details: 635 nm fluorescence, higher = more signal;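 note: score merges 667 nm feature fluorescence with signal to noise over triplicate slides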
[19] = molecular target: Neurogenic locus notch homolog protein 3 (Homo sapiens) (UniProt Q9UM47); test: NOTCH3 binders on small-molecule microarray, primary screen, biochemical, 635/667 nm fluorescence (AID 1096); details: NOTCH3 binding, 635 nm fluorescence, higher = more signal
Neurogenic locus notch homolog protein 3 (Homo sapiens), sequence (Q9UM47 whole entry, looked up): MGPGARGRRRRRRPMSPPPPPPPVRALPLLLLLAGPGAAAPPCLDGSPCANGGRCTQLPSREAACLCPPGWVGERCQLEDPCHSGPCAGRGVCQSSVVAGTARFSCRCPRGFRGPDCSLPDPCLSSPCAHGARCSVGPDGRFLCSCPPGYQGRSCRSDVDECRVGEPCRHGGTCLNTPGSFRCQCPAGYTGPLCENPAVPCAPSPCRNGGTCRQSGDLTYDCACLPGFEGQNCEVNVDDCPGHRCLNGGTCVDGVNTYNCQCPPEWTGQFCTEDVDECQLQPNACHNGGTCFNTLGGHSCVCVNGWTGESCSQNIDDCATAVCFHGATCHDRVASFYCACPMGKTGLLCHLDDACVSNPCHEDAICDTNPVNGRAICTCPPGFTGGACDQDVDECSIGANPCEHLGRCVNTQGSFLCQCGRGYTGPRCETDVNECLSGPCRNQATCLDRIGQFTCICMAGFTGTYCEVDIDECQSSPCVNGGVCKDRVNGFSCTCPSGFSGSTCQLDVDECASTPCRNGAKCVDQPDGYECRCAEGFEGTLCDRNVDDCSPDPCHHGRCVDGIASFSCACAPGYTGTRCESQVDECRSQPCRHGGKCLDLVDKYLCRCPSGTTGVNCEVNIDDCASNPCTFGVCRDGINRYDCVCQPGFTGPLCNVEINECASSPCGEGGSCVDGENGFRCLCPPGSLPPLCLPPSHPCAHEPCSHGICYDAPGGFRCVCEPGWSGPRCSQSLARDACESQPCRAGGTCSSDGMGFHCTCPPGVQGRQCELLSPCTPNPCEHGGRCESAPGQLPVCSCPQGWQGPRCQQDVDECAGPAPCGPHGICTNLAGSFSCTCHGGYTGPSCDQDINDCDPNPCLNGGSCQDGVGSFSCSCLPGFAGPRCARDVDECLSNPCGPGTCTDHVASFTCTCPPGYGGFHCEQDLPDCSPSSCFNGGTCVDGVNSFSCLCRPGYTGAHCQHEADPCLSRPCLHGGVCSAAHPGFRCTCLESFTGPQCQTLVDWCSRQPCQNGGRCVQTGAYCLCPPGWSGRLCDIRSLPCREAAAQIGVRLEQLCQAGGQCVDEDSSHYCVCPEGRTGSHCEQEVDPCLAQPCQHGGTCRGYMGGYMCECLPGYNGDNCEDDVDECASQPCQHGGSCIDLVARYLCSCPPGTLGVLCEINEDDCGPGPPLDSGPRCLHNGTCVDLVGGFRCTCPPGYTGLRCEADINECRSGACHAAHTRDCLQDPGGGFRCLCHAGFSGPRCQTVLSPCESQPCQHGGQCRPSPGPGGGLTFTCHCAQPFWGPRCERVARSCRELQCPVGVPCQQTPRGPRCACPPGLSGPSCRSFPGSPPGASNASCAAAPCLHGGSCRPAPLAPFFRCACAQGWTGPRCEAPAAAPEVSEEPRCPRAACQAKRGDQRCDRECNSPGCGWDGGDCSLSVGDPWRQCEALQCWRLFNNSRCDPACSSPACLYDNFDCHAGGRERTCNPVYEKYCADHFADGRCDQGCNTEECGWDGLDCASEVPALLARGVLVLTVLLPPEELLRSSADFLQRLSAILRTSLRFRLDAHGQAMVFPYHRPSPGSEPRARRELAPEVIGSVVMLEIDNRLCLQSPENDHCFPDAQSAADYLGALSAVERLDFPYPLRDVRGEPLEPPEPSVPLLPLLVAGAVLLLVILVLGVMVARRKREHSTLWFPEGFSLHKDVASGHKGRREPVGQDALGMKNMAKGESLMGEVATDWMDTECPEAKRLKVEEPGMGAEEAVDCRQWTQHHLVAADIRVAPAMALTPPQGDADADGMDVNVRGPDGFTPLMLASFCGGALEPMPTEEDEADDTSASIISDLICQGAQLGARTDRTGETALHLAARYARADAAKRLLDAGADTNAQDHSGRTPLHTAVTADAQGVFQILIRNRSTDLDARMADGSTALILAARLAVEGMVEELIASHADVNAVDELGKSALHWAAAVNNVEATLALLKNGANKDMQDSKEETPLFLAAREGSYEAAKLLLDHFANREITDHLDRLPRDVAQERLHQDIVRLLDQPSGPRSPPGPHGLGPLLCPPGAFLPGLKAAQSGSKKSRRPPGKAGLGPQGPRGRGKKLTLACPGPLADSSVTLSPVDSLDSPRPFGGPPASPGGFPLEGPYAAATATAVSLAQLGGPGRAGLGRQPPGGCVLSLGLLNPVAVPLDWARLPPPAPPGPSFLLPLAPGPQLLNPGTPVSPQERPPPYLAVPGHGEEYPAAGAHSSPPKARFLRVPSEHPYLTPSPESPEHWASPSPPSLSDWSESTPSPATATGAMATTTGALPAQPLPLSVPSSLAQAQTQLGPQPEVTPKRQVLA

[20] = small-molecule microarray binders of probe aEGFR, primary screen, biochemical, biotinylated probe, 635/667 nm fluorescence (AID 1097); details: higher = more signal;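 note: probe is a biotinylated anti-EGFR antibody binding compounds printed on slides; score combines fluorescence near 667 nm and signal to noise of each spot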

SMILES	composite z-score [1]	composite z-score [2]	composite z-score [3]	composite z-score [4]	composite z-score [5]	composite z-score [6]	composite z-score [7]	z-score [8]	composite z-score [9]	composite z-score [10]	composite z-score [11]	z-score [12]	z-score [13]	z-score [14]	composite z-score [15]	z-score [16]	composite z-score [17]	composite z-score [18]	composite z-score [19]	composite z-score [20]
CN1C(=O)C2C=CC(C(O)c3ccc(F)cc3)N(N(c3ccccc3)c3ccccc3)C2C1=O (stereo not given)	0.5	-0.123	-0.0446	0.122	0.822	1.28	1.03	-0.368 (inactive)	0.56	-0.107	0.672	0.0729 (inactive)	0.91 (inactive)	0.0933 (inactive)	1.86	-1.2 (inactive)	0.0606	0.3	0.121	-0.0234
CC(C)(C)OC(=O)CC[C@@]1(C(=O)N2CCCCC2)N=C(c2ccc(OCCCO)cc2)O[C@@H]1c1ccccc1	0.249	0.615	0.171	0.783	1.68	1.72	1.23	-3.24 (inactive)	1.12	-0.0618	1.54	-1.23 (inactive)	-0.76 (inactive)	-0.95 (inactive)	3.52	-0.223 (inactive)	0.0215	0.318	1.12	-0.0053
CC(C)Cc1ccc(CN2CC[C@@H](N)C2)cc1	-0.103	-0.816	-0.219	-0.711	-1.3	-0.505	-1.11	-0.132 (inactive)	-0.635	-0.0193	-1.05	-1.18 (inactive)	-21.4 (active)	-4.81 (inactive)	-1.26	-4.43 (inactive)	-0.119	-0.707	-0.462	-0.336
CCCCN1CC=CC23O[C@@H]4C=CCOC(=O)[C@@H]4[C@H]2C(=O)N(CCCCCCO)[C@@H]3C1=O (stereo not given in full)	1.22	-0.64	-0.141	-1.34	-1.86	1.01	1.3	-0.0048 (inactive)	-0.581	-0.134	-0.598	-0.992 (inactive)	-0.053 (inactive)	-0.362 (inactive)	1.57	-0.44 (inactive)	-0.0665	-1.84	-0.61	-0.244
CN(C)C(=O)[C@]1(Cc2ccccc2)N=C(c2ccc(OCCCO)cc2)O[C@@H]1c1ccccc1N=[N+]=[N-]	0.303	0.746	0.0797	0.618	1.33	1.56	1.13	0.336 (inactive)	0.532	0.0749	1.56	-0.305 (inactive)	-0.655 (inactive)	1.06 (inactive)	2.84	0.841 (inactive)	0.141	1.35	1.12	0.438
COCCOC(=O)N1C(=O)[C@@]2(c3cc(C#CC4(O)CCCCCC4)ccc31)[C@H](C(=O)Nc1nc3ccccc3s1)[C@H]1C(=O)O[C@H](c3ccccc3)[C@H](c3ccccc3)N1[C@@H]2c1ccc(OCCO)cc1	-0.568	0.392	-0.083	0.797	1.07	0.727	1.15	4.24 (inactive)	0.277	0.0749	1.55	2.38 (inactive)	1.32 (inactive)	4.01 (inactive)	1.87	0.76 (inactive)	-0.0458	1.45	1.09	0.0064
C=CC[C@]1(C(N)=O)N=C(c2ccc(OCCCO)cc2)O[C@H]1c1ccccc1	0.966	-0.148	-0.0286	-0.0773	0.494	1.92	1.29	-1.59 (inactive)	-0.0521	-0.0296	0.243	-0.52 (inactive)	-0.0257 (inactive)	-0.953 (inactive)	2.17	0.0588 (inactive)	0.0493	0.201	-0.674	-0.165
CC=CC(O)C1C=CC2C(=O)N(C)C(=O)C2N1N(c1ccccc1)c1ccccc1 (stereo not given)	-0.108	0.273	-0.0567	0.367	1.44	0.837	1.12	0.621 (inactive)	-0.132	-0.201	0.344	0.586 (inactive)	1.91 (inactive)	1.29 (inactive)	-0.472	-0.357 (inactive)	0.0973	-0.0867	0.0161	0.248
O=C(NCc1ccccc1)[C@@H]1c2ccccc2C(=O)N(C2Cc3ccccc3C2)[C@H]1c1ccc(CO)cc1	0.335	0.0455	0.0017	0.526	0.501	1.02	0.971	-2.38 (inactive)	0.435	-0.181	1.56	0.106 (inactive)	0.287 (inactive)	0.644 (inactive)	2.03	-0.874 (inactive)	0.126	0.149	1.03	0.194
COCCCNC(=O)[C@@]1(CCS(=O)(=O)c2ccccc2)N=C(c2ccc(OCCCO)cc2)O[C@H]1c1ccccc1N=[N+]=[N-]	0.205	2.1	0.137	1.17	1.48	1.7	1.23	1.72 (inactive)	1.63	-0.0645	1.53	-1.2 (inactive)	0.431 (inactive)	1.36 (inactive)	3.47	0.299 (inactive)	0.155	0.908	1.07	0.0135
CO[C@H]1O[C@H](CO)[C@@H](OC(=O)Nc2cccc(F)c2)[C@H](OC(=O)Nc2ccccc2)[C@H]1OC(=O)Nc1ccccc1	-0.246	1.35	0.0664	0.466	1.07	0.981	1.36	0.746 (inactive)	0.724	-0.191	1.54	1.63 (inactive)	1.1 (inactive)	5.68 (inactive)	3.37	-0.168 (inactive)	-0.0285	0.828	1.11	0.0778
COc1ccccc1CN1C(=O)c2ccccc2[C@@H](C(=O)NCc2ccccc2)[C@@H]1c1ccc(CO)cc1	-0.232	0.939	-0.171	-0.298	0.0668	1.1	1.26	-2.9 (inactive)	0.635	-0.34	0.713	0.649 (inactive)	0.417 (inactive)	0.253 (inactive)	2.33	0.409 (inactive)	-0.26	0.286	0.271	-0.336
O=C1C2C=CC(C(O)C=Cc3ccc([N+](=O)[O-])cc3)N(n3cnnc3)C2C(=O)N1Cc1ccccc1 (stereo not given)	0.246	1.31	0.0575	0.375	1.27	1.77	1.19	0.422 (inactive)	1.09	-0.226	0.934	-0.785 (inactive)	-3.83 (inactive)	-0.0166 (inactive)	1.92	-0.0783 (inactive)	0.292	-0.0663	0.989	-0.0703
COCC(=C=CC[C@H](O)c1ccccc1OCCO)CCO	-0.2	0.32	-0.0747	0.225	-0.626	1.24	0.857	0.212 (inactive)	-0.0019	0.0373	0.43	-0.594 (inactive)	-0.5 (inactive)	-0.127 (inactive)	1.8	0.309 (inactive)	0.0041	0.698	0.318	-0.1
CCCCN1CC=CC23O[C@@H]4/C=C\CCCOC(=O)C4[C@H]2C(=O)N(CCCO)[C@@H]3C1=O (stereo not given in full)	0.228	-0.7	-0.036	-0.0326	-0.913	0.817	1.46	0.829 (inactive)	-0.629	-0.318	1.27	-1.15 (inactive)	-1.04 (inactive)	-0.513 (inactive)	2.86	0.0383 (inactive)	-0.212	-0.991	-0.1	-0.324
[N-]=[N+]=Nc1ccccc1C[C@]1(C(=O)NCc2ccccc2)N=C(c2ccc(OCCCO)cc2)O[C@H]1c1ccccc1N=[N+]=[N-]	-0.0447	0.288	0.189	0.218	1.49	1.6	1.06	-0.899 (inactive)	0.726	-0.0672	1.52	0.422 (inactive)	1.63 (inactive)	4.87 (inactive)	2.53	0.362 (inactive)	0.292	0.358	1.04	-0.067
COc1ccc(-c2cc3c(c(Cc4ccccc4)n2)[Si](C(C)C)(C(C)C)OC3)cn1	-0.305	0.28	-0.0668	0.0198	0.0333	-0.53	-0.723	-1.27 (inactive)	0.29	-0.236	-0.738	1.64 (inactive)	-0.27 (inactive)	1.41 (inactive)	-0.655	-1.41 (inactive)	-0.115	-0.154	-0.459	-0.16
COCCCNC(=O)[C@@]1(Sc2ccc(C)cc2)CC(=O)N(Cc2ccccc2Cl)[C@@H]1c1ccc(CO)cc1	0.59	2.15	-0.119	0.429	0.307	1.14	0.938	-2.45 (inactive)	0.393	-0.0645	1.54	-0.15 (inactive)	-0.429 (inactive)	-0.439 (inactive)	2.74	-1.29 (inactive)	0.0112	1.05	1.12	-0.0874
COc1ccc(NN2C(C(O)c3ccc(N(C)C)cc3)C=CC3C(=O)N(C4CCCCC4)C(=O)C32)cc1 (stereo not given)	0.419	0.427	0.157	1.01	1.53	1.05	1.15	0.613 (inactive)	0.352	0.284	1.51	-0.229 (inactive)	0.594 (inactive)	0.687 (inactive)	2.91	-0.386 (inactive)	0.329	0.134	1.09	0.174
